The source of these data is PubChem BioAssay (NCI).

Compounds without any hit were thinned out: in the full panel of roughly 83,000, 20% have a hit.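 In brief: 96-well plates, 48 h treatment, single concentration, percent growth endpoint.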 Values without a mark were called inactive. The source made the active and inactive calls. Rule for the calls: active = growth percent below 10; inactive = the rest.

This assay relates to HL-60(TB) leukemia. The experiment in a line: NCI-60 one-dose screen, 48 h (100 = growth as untreated, 0 = no growth, -100 = all killed). The conditions noted are these: 10 µM unless noted.
With `CN1CCN(c2ccc3nc(-c4ccc5nc(-c6ccc(O)cc6)[nH]c5c4)[nH]c3c2)CC1`, the growth is 40.9%. For `COC(=O)c1cncc(C(=O)Nc2ccc(-n3cnc4ccccc43)cc2)c1` the value was 93.7%; for `COc1cc2nc(-c3ccc(-c4nn[nH]n4)cc3)[nH]c(=O)c2cc1OC`, 93.8%; for `O=C(/C=C/c1ccc[nH]1)c1ccc(-n2ccc(C(F)(F)F)n2)c(F)c1`, -11.3% (active). As for `COc1ccc(/C=C(\C#N)n2nnc3cc(F)c(F)cc32)c(OC)c1OC`, the growth was 10.4%.
